# Laboratory results taken from PubChem BioAssay (Tox21).
# Unmarked numbers belong to inactive results. Results filed as inconclusive are left out. Entries that show only a call come without a potency. Calls of active or inactive are those of the source. Unless noted, the call rests on the fitted dose curve; in most records, active means well fitted curve in the direction sought with a large enough effect in the repeat runs; inconclusive means weak or mixed curves; inactive means no such curve, though single readings can be large; an effect the other way counts as inactive or inconclusive.
# Columns and labels:
# [1] = A CellTox Green Cytotoxicity Assay to monitor cytotoxicity in HEK293 cells - 32 hour (AID 1224881); further: nearly all actives have a fitted effect of over 40% in size
# Summary of the method: (§1)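 Dead-cell fluorescence measured kinetically: asymmetric cyanine dye, HEK293, 600 cells/well, 5 h settle, 23 nL cpd/DMSO, 37 C, reads 0–40 h every 8 h.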
# [2] = A CellTox Green Cytotoxicity Assay to monitor cytotoxicity in HepG2 cells - 0 hour (AID 1224882); further: nearly all actives have a fitted effect of over 35% in size
# Summary of the method: (§2)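 First, HepG2 cells (600/well) mixed with reagent were plated; second, after 5 h at 37 C they received compounds via pintool; third, fluorescence was measured at 0 h through 40 h at 8 h intervals.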
# [3] = A CellTox Green Cytotoxicity Assay to monitor cytotoxicity in HepG2 cells - 32 hour (AID 1224883); further: nearly all actives have a fitted effect of over 50% in size
# Summary of the method: as §2
# [4] = A CellTox Green Cytotoxicity Assay to monitor cytotoxicity in HEK293 cells - 8 hour (AID 1224884); further: nearly all actives have a fitted effect of over 35% in size
# Summary of the method: as §1
# [5] = qHTS RealTime-Glo MT Cell Viability Assay in HepG2 cells - 16 hour (AID 1224885); further: nearly all actives have a fitted effect of over 50% in size
# Summary of the method: (§3)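 Luminescence read-out: viable HepG2 cells reduce a prosubstrate to a NanoLuc substrate, giving a signal proportional to live cell number. Reads taken at 0, 8, 16, 24, 32 and 40 h of compound exposure at 37 C.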
# [6] = A CellTox Green Cytotoxicity Assay to monitor cytotoxicity in HEK293 cells - 16 hour (AID 1224888); further: nearly all actives have a fitted effect of over 35% in size
# Summary of the method: as §1
# [7] = qHTS RealTime-Glo MT Cell Viability Assay in HepG2 cells - 0 hour (AID 1224889); further: nearly all actives have a fitted effect of over 50% in size
# Summary of the method: as §3
# [8] = A CellTox Green Cytotoxicity Assay to monitor cytotoxicity in HepG2 cells - 8 hour (AID 1224890); further: nearly all actives have a fitted effect of over 45% in size
# Summary of the method: as §2
# [9] = qHTS assay to identify small molecule antagonists of the estrogen receptor alpha (ER-alpha) signaling pathway using the BG1 cell line in the presence of 0.1 nM 17-beta-estradiol - cell viability counter screen (AID 1259241); further: nearly all actives have a fitted effect of over 40% in size
# Summary of the method: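 Estradiol-stimulated (0.1 nM) VM7Luc4E2 cells exposed to compounds 22 hr; viability measured by fluorescence of cleaved CellTiter-Fluor substrate after 30 min.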
# [10] = qHTS assay to identify small molecule antagonists of the androgen receptor (AR) signaling pathway using the MDA cell line in the presence of 0.5 nM R1881 - cell viability counter screen (AID 1259242); further: nearly all actives have a fitted effect of over 45% in size
# Summary of the method: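 qHTS format. MDA-kb2 (MMTV-luc, AR/GR responsive) + cpd + 0.5 nM R1881 final, 16 hr 37C/0% CO2 → CellTiter-Fluor 30 min → fluorescence intensity.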
# [11] = target: Estrogen receptor (Homo sapiens) (UniProt P03372); test: qHTS assay to identify small molecule antagonists of the estrogen receptor alpha (ER-alpha) signaling pathway using the BG1 cell line in the presence of 0.1 nM 17-beta-estradiol (AID 1259244); further: nearly all actives have a fitted effect of over 50% in size; further: potency means the concentration at half of the fitted maximal effect
# Summary of the method: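 Reporter is a stably transfected luciferase under four estrogen responsive elements in VM7Luc4E2 cells expressing native full-length ER-alpha; inhibition of 0.1 nM (final) 17beta-estradiol-driven signal over 22 h is read by luminescence.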
# [12] = qHTS assay to identify small molecule HDAC inhibitors (AID 1259364);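 further: wild-type HCT-116 cells with endogenous class I/II HDAC activity; top concentration of the series differs between compounds; nearly all actives have a fitted effect of over 45% in size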
# Summary of the method: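 Quantitative high-throughput format: overnight-seeded HCT-116 cells got compounds for 2 hr at 37C; HDAC-Glo I/II reagent added, 30 min RT, luminescence measured.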
# [13] = qHTS assay to identify small molecule HDAC inhibitors - cell viability counter screen (AID 1259365)
# Summary of the method: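 After overnight seeding at 1,500 cells per well, wild-type HCT-116 cultures took up compounds in DMSO for 2hr at 37 C. Viable cell content came from luminescence with CellTiter-Glo.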
# [14] = qHTS assay to identify small molecule agonists of the sonic hedgehog signaling (Shh) pathway - cell viability counter screen (AID 1259366); further: nearly all actives have a fitted effect of over 50% in size
# Summary of the method: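 Same-well cytotoxicity read. Gli1-Luc reporter 3T3 cells; compounds 24hr, 37C/5% CO2; CellTiter-Fluor fluorescence.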
# [15] = qHTS assay to identify small molecule antagonists of the sonic hedgehog signaling (Shh) pathway - cell viability counter screen (AID 1259367); further: nearly all actives have a fitted effect of over 55% in size
# Summary of the method: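 Tox21 library chemicals were tested on a Gli1-Luc NIH/3T3 clone (2,000 cells/well) stimulated by conditioned medium; viability was quantified as fluorescence from CellTiter-Fluor reagent added at 23 hr.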
# [16] = qHTS assay to identify small molecule agonists of the sonic hedgehog signaling (Shh) pathway (AID 1259368; calls by dose curve;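 further: NIH/3T3-derived 3T3Gli1-Luc cells carrying a stable Gli1-driven firefly luciferase reporter; series mostly up to about 92 µM; nearly all actives have a fitted effect of over 15% in size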)
# Summary of the method: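 Quantitative high-throughput format using a Gli1-driven firefly luciferase reporter line derived from NIH/3T3 cells. After a 24 hr compound treatment at 37 C and 5% CO2, luminescence reported Gli1 response element activity.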
# [17] = qHTS assay to identify small molecule phospholipidosis (PLD) inducers (AID 1259344; active means well fitted curve in the direction sought with a large enough effect; an effect the other way counts as inactive or inconclusive)
# Summary of the method: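 Image-based: LipidTOX Red pit count/intensity per well and per cell; HepG2, 24 h compound at 37 C, PFA fixation, Hoechst counterstain.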
# [18] = qHTS RealTime-Glo MT Cell Viability Assay in HEK293 cells - 8 hour (AID 1224887); further: nearly all actives have a fitted effect of over 50% in size; further: potency means the concentration at half of the fitted maximal effect
# Summary of the method: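 600 HEK293 cells per well, dispensed already mixed with RealTime-Glo MT reagents. Compound dosing came 5 h later. The same wells were read for luminescence at 0, 8, 16, 24, 32 and 40 h of exposure at 37 C.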
# [19] = target: Androgen receptor (Homo sapiens) (UniProt P10275); test: qHTS assay to identify small molecule antagonists of the androgen receptor (AR) signaling pathway using the MDA cell line in the presence of 0.5 nM R1881 (AID 1259243); further: nearly all actives have a fitted effect of over 50% in size
# Summary of the method: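 Antagonist mode quantitative HTS in MDA-kb2 MMTV-luciferase cells, agonist R1881 at 0.5 nM final, 16 hr exposure at 37C and 0% CO2, luminescent detection.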
# Chain of Estrogen receptor (Homo sapiens) (P03372 whole entry, looked up): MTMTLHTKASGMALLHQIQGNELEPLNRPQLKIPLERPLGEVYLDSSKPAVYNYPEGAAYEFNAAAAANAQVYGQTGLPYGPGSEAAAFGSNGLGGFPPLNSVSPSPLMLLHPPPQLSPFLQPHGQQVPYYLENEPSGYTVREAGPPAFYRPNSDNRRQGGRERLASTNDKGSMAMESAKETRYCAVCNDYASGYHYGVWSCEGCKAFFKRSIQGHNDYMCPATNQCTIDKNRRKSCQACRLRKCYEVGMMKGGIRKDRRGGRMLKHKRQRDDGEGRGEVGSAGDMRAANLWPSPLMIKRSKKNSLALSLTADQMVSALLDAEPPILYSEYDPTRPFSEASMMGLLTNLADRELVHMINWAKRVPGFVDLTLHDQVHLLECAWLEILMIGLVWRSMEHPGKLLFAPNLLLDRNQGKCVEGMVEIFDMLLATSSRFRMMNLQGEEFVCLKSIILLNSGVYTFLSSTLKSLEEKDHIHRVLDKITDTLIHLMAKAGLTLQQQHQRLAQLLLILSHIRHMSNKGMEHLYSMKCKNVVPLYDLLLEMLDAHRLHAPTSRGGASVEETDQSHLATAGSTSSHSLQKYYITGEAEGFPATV
# Chain of Androgen receptor (Homo sapiens) (P10275 whole entry, looked up): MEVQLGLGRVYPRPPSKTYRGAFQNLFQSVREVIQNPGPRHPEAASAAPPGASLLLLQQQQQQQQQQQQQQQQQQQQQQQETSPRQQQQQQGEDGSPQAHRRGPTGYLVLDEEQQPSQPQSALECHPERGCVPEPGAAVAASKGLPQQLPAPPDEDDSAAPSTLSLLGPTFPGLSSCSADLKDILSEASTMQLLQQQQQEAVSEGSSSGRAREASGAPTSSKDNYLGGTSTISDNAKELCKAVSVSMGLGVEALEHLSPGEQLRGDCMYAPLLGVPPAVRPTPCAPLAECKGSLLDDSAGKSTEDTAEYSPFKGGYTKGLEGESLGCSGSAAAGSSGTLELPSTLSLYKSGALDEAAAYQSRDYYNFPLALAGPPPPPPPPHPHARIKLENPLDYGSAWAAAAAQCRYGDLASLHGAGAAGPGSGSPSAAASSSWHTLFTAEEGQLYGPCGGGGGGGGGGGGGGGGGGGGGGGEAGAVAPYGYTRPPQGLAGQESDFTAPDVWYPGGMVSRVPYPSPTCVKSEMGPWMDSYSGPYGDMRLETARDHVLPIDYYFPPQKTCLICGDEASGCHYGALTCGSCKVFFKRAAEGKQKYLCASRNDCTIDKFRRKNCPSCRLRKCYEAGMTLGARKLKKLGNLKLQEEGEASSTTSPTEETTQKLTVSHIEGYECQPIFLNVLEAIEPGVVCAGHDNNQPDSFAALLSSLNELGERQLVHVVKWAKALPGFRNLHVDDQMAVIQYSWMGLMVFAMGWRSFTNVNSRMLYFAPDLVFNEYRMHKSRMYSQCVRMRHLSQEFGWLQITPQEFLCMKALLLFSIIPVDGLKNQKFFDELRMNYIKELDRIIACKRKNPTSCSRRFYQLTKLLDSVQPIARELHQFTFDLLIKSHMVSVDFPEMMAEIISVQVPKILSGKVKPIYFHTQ
Compound,Potency [1],Potency [2],Potency [3],Potency [4],outcome [5],Potency [6],Potency [7],Potency [8],Potency [9],outcome [10],Potency [11],Potency [12],outcome [13],Potency [14],Potency [15],Potency [16],outcome [17],Potency [18],Potency [19]
Cc1nc(N)nc(N)c1-c1ccc(Cl)c(Cl)c1,inactive,inactive,inactive,inactive,inactive,inactive,inactive,inactive,inactive,inactive,13.3 µM (active),inactive,inactive,inactive,inactive,inactive,,,
COc1ccccc1N1CCN(CCCNc2cc(=O)n(C)c(=O)n2C)CC1,inactive,inactive,inactive,inactive,inactive,inactive,inactive,inactive,inactive,inactive,inactive,inactive,inactive,inactive,inactive,inactive,inactive,,
C/C(=N\O)[C@@H](C)NCC(C)(C)CN[C@H](C)/C(C)=N/O,inactive,inactive,inactive,inactive,inactive,inactive,inactive,inactive,inactive,inactive,,inactive,inactive,inactive,inactive,inactive,,inactive,
CCOc1ccccc1N,inactive,inactive,inactive,inactive,inactive,inactive,inactive,inactive,inactive,,30.4 µM (active),inactive,inactive,inactive,inactive,,,inactive,
NS(=O)(=O)c1cc(-c2nn[nH]n2)c(NCc2cccs2)cc1Cl,inactive,inactive,inactive,inactive,inactive,inactive,inactive,inactive,inactive,inactive,inactive,inactive,inactive,,,inactive,inactive,inactive,
COC(C)CCO (stereo not given),inactive,inactive,inactive,inactive,inactive,inactive,inactive,inactive,,inactive,,inactive,inactive,,inactive,inactive,,inactive,inactive
Cc1c(-c2ccccc2)oc2c(C(=O)OCCN3CCCCC3)cccc2c1=O,inactive,inactive,inactive,inactive,inactive,inactive,inactive,inactive,,inactive,inactive,inactive,inactive,inactive,inactive,inactive,inactive,19 µM (active),
C[C@]12CCC(=O)C=C1CC[C@@H]1[C@@H]2CC[C@@]2(C)[C@H]1CC[C@]2(O)C(=O)CO,inactive,inactive,inactive,inactive,inactive,inactive,,inactive,inactive,inactive,inactive,inactive,inactive,,inactive,inactive,inactive,inactive,
O=CCCc1ccccc1,inactive,inactive,inactive,inactive,inactive,inactive,inactive,inactive,,inactive,,inactive,inactive,inactive,inactive,inactive,,inactive,
CC(C)c1ccccc1,inactive,inactive,inactive,inactive,inactive,,inactive,inactive,inactive,inactive,inactive,inactive,inactive,inactive,inactive,inactive,,inactive,inactive
CCC/C=C/CO,inactive,inactive,inactive,inactive,inactive,inactive,inactive,inactive,inactive,inactive,inactive,inactive,inactive,inactive,inactive,inactive,,inactive,
CN(CC1(C)CCCO1)S(=O)(=O)c1ccc(Cl)c(S(N)(=O)=O)c1 (stereo not given),inactive,inactive,inactive,inactive,inactive,inactive,inactive,inactive,,inactive,,inactive,inactive,inactive,inactive,inactive,,inactive,
CC(C)S,inactive,inactive,inactive,inactive,inactive,inactive,inactive,inactive,inactive,inactive,inactive,inactive,inactive,inactive,,inactive,,inactive,
CC1=CC(=O)CC(C)(C)C1=O,inactive,inactive,inactive,inactive,inactive,inactive,inactive,inactive,inactive,inactive,inactive,,inactive,inactive,inactive,inactive,,inactive,
CN1[C@@H]2CC[C@H]1CC(OC(=O)c1c[nH]c3ccccc13)C2 (stereo not given in full),inactive,inactive,inactive,inactive,inactive,,inactive,inactive,inactive,inactive,,inactive,inactive,inactive,inactive,inactive,inactive,inactive,
CCCCC(=O)O[C@]1(C(=O)CO)[C@H](C)C[C@H]2[C@@H]3CCC4=CC(=O)C=C[C@]4(C)[C@@]3(F)[C@@H](O)C[C@@]21C,inactive,inactive,inactive,inactive,inactive,inactive,,inactive,inactive,inactive,inactive,inactive,inactive,inactive,inactive,inactive,inactive,inactive,
CCCC(CCC)(C(=O)OCC)C(=O)OCC,inactive,inactive,inactive,inactive,inactive,inactive,inactive,inactive,inactive,inactive,inactive,inactive,inactive,inactive,inactive,inactive,,inactive,inactive
